Rows were chosen to be rich in hits. Some 7.1% of all compounds tested hit in one or more screens of this group.
LASV entry inh – inhibitors of Lassa virus binding or entry into cells. Potency, µM (titrated, usually from 49.2 µM), hits mostly inhibitors. 4.1% of 18,000 active. AID 720533. Lassa virus pseudotyped entry inhibition, cell-based qHTS
Marburg entry – inhibitors of Marburg virus binding or entry into cells; Marburg virus pseudotype entry/binding inhibition, cell-based; Potency, µM (highest dose often 49.2 µM), most hits filed as inhibitors; 6.5% of 18,000 active
Numbers stand for hits; - = inactive; ? = inconclusive; . = not tested or not shown; ! = not confirmed by another sample; [ ] = dose if it differs, or a comment. Calls follow the shape of the full dose curve; tested in HEK293 cells.

SMILES | LASV entry inh | Marburg entry
COc1ccc(-c2ccnc(-n3ncc(C(=O)NCc4cccnc4)c3C3CC3)n2)cc1F | ? | -
Cc1nc2ccccc2nc1CN1CCOc2ccc(C3(O)CCN(c4ccccc4F)CC3)cc2C1 | ? | -
CC(=O)Nc1ccc(NC(=S)NC(=O)c2ccc(C(C)(C)C)cc2)cc1 | 32µM | 7.1µM
COc1ccc2cc1Oc1ccc(cc1)C[C@H]1c3cc(c(OC)cc3CCN1C)Oc1c(OC)c(OC)cc3c1[C@H](C2)N(C)CC3 | 12.6µM | 3.55µM
NS(=O)(=O)c1ccc(N=Nc2c(O)[nH]c3ccc(C(=O)NCc4ccncc4)cc23)cc1 | . | -
C(#C[C@@H]1C=C[C@H]2OC(c3ccccc3)OC[C@H]2O1)c1ccccc1 (some centres not stated) | -[8.59 µM] | -[8.59 µM]
CN1CCN(CCCNc2nc3ccc(Oc4ccc(NC(=O)Nc5cc(C(F)(F)F)ccc5F)cc4)cc3[nH]2)CC1 | - | ?
CSC[C@H]1CN(CCc2ccccc2)C(=O)[C@H]1CC(=O)Nc1ccccc1 | - | -
C=CC[C@H]1C[C@H]2CC=CP(=O)(O2)O1 | - | -
COc1cc2c(cc1OC)[C@H](C)N(CC1C(=O)O[C@@H]3C[C@@]4(C)CCC[C@H](C)[C@@]45OC5[C@H]13)CC2 (some centres not stated) | - | 13µM
Clc1ccc2c(c1)N=C(N1CCNCC1)c1ccccc1N2 | ? | 10µM
O=[N+]([O-])c1ccc(O)c([N+](=O)[O-])c1 | - | -
COC(=O)[C@@]1(C=C2c3ccc(F)cc3[C@@H](OC)[C@@H]2C)[C@@H]2OCCC[C@@H]21 | -[8.59 µM] | -[8.59 µM]
CCCCCCCCCCCCCCCCn1cc[n+](Cc2ccccc2)c1C | 11µM | 7.1µM
CNc1ncnc2c1ncn2[C@@H]1O[C@H](CO)[C@@H](O)[C@@H]1O | - | -
COC(=O)C1C2CC(C)C(c3ccccc32)N1C(=O)C(F)(F)F (configuration not stated) | -[8.59 µM] | ?
CC1=CC[C@@H](COc2ccccc2)O[C@@]2(C1)C(=O)N(Cc1ccc(F)cc1)c1cccc(Br)c12 | -[8.59 µM] | -[8.59 µM]
CN1CCN(c2nc3cc(C(F)(F)F)ccc3n3cccc23)CC1 | - | 28µM!
CN1C2CC(OC(=O)C(CO)c3ccccc3)CC1C(O)C2 (configuration not stated) | - | -
CC(C)=CCCC(C)=CCON=C1C[C@@H](O)[C@@H](O)[C@@H]2[C@H]3C(=O)N(Cc4ccccc4)C(=O)[C@@H]3CC[C@@H]12 | -[8.59 µM] | -[8.59 µM]
COc1cc(-c2c(OC)cccc2OC)cc2c1OCCN(C(=O)CCn1nc(C)cc1C)C2 | - | -
CCCC=Cc1ccc(CN2C(CC(C)C)C(=O)N(Cc3cn(CCC4OCCO4)nn3)CCS2(=O)=O)cc1 (configuration not stated) | - | ?
Oc1cc(O)cc(/C=C/c2ccc(O)c(O)c2)c1 | 22µM | 20µM!
NC[C@@H]1O[C@H](C23CC4CC(CC(C4)C2)C3)Cc2c1ccc(O)c2O | ? | 13µM
CCc1cc2c(nc1CC)CCN(CCC(C)=NO[C@@H]1O[C@H](COC(C)=O)[C@@H](OC(C)=O)[C@H](OC(C)=O)[C@@H]1OC(C)=O)C2 | -[8.59 µM] | -[8.59 µM]
SMILES | LASV entry inh | Marburg entry
C[C@]12CCC3C(CC[C@]4(O)C[C@@H](O)CC[C@]34C=O)[C@@]1(O)CC[C@@H]2C1=CC(=O)OC1 (some centres not stated) | 1µM | ?
CC(=O)CCC(=O)N1CCC(n2c(C3CCCO3)nc3cc(C(F)(F)F)ccc32)CC1 (configuration not stated) | - | -
COC(=O)C1=C(C(=O)OC)[C@@H]2N(Cc3ccccc3)c3ccccc3[C@@]23C[C@@H](C(=O)OC)N(C(=O)Nc2ccc(C(F)(F)F)cc2)C3=N1 | -[8.59 µM] | -[8.59 µM]
CCCCN1CCC[C@@H]1CNC(=O)c1cc(C#N)c2ccccc2c1OC | ? | 14µM
CCCCCCC(=O)O[C@H]1CC[C@H]2[C@@H]3CCc4cc(O)ccc4[C@H]3CC[C@]12C | 32µM | -
CCCNC(=O)OC[C@H]1O[C@H](CCON=C2c3cc(OC)ccc3O[C@H](c3cccc(OC)c3)[C@H]2O)C=C[C@H]1Oc1ccc(OC)cc1 | -[8.59 µM] | ?
CC(=O)N[C@@H](CSC/C=C(\C)CCC=C(C)C)C(=O)O | - | -
C[C@H]1C[C@@H](C)O[C@@]2(C1)C(=O)N(Cc1ccccc1C(F)(F)F)c1ccccc12 | -[8.59 µM] | -[8.59 µM]
COC(=O)C1=C(C)N(Cc2ccccc2)C(=NCc2cc(OC)c(OC)c(OC)c2)NC1CCc1ccccc1 (configuration not stated) | -[8.59 µM] | ?
CCCCCCCCNS(=O)(=O)CCNCc1ccccc1 | - | -
Cc1cc2c(nc1C)CCCCN2C[C@H](C)ON=C[C@@H](C)[C@H](OCc1ccccc1)C(C)C | -[8.59 µM] | ?
CC(C)(C)c1cc(C=C(C#N)C#N)cc(C(C)(C)C)c1O | 25µM | 2.8µM
N#Cc1c(NC(=O)c2ccccc2F)sc2c1CCCC2 | - | -
CCCCCCN1C[C@H](O)[C@@H](n2cc(C3CC3)nn2)C[C@H]1c1ccc(C)cc1 | - | ?
COc1ccc2c(c1OC)C(Cc1ccccc1)N1CCc3cc4c(cc3C1=C2)OCO4 (configuration not stated) | 25µM | ?
Oc1cc(O)c2c(c1)OC(c1cc(O)c(O)c(O)c1)C(O)C2 (configuration not stated) | - | ?
COc1ccc(O[C@H]2C=C[C@@H](c3ccccc3)O[C@H]2COC(=O)CCC(C)=NOC[C@@H](O)COCc2ccco2)cc1 | . | -[8.59 µM]
COc1c2c(cc3c1OCO3)CCN(C)C2 | - | -
